Compounds with a hit are over-represented: about 2.4% of the library has one in this group of screens.
Pf Dd2 growth – inhibitors of Plasmodium falciparum Dd2 growth; 94,000 tested, 2.3% active; P. falciparum Dd2 growth, SYBR Green, 72 h; stronger effect = lower value; activity change, % at 10 µM; in the data active means activity change below about -80%; inconclusive means no clear call, values can overlap the other calls
C diff HTS – blocks growth of Clostridium difficile; Clostridium difficile clinical isolate growth, OD600, 24 h; stronger effect = lower value; growth activity, negative = inhibition, % at 16 µg/mL (by protocol); 86,000 tested, 0.25% active;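 active means mean growth activity at or below -80% and every replicate also at or below -80%; inconclusive means mean at or below -80% but some replicate above -80%; inactive means mean growth activity above -80%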;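 further: 0% = DMSO wells and -100% = levofloxacin 16 µg/mL wells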
Starred values were filed as active, the others as inactive; ? = inconclusive; · = no result given; ! = not active in a repeat.

SMILES | Pf Dd2 growth | C diff HTS
C[C@H]1CN([C@@H](C)CO)C(=O)c2cccc(NC(=O)c3nc4ccccc4s3)c2O[C@@H]1CN(C)C(=O)Nc1ccc(C(F)(F)F)cc1 | -56 | 11
CC(=O)N[C@H]1CC[C@H](CC(=O)NCc2ccc(Cl)cc2)O[C@@H]1CO | 2 | 0
CCCNC[C@@H]1[C@@H](c2ccc(C3=CCCC3)cc2)[C@@H](CO)N1C(=O)C1CCCC1 | -92* | -10
C[C@H]1CN([C@@H](C)CO)C(=O)c2cccc(NC(=O)CCCCCC(=O)Nc3ccccc3N)c2O[C@H]1CN(C)Cc1ccc(Cl)c(Cl)c1 | -88* | 3
O=C(C1CC1)N1CC(=O)N2[C@H](CO)[C@@H](c3ccc(C#CCc4ccccc4)cc3)[C@@H]2C1 | -88* | -26
COc1ccc2c3c(n(C)c2c1)[C@H](CO)N(C(=O)Nc1ccc(F)cc1)CC31CCN(Cc2ccccc2F)CC1 | -76 | 4
C[C@@H]1CN([C@H](C)CO)C(=O)c2c(c3ccccc3n2C)-c2ccccc2CO[C@H]1CN(C)S(=O)(=O)c1ccc(C(F)(F)F)cc1 | -89* | -1
O=C(C[C@H]1C[C@H]2c3cc(NC(=O)CC4CC4)ccc3O[C@H]2[C@@H](CO)O1)NCC(F)(F)F | 28 | 3
C[C@@H]1CCCCO[C@H](CN(C)Cc2ccc(C(F)(F)F)cc2)[C@@H](C)CN([C@H](C)CO)C(=O)c2cc(NC(=O)CCCCCC(=O)Nc3ccccc3N)ccc2O1 | -93* | 1
Cc1ccccc1-c1ccc(C2[C@@H]3CN(Cc4cccnc4)C[C@H]2N3)cc1 (some centres not stated) | -90*! | -6
C[C@@H]1CN([C@@H](C)CO)C(=O)Cc2cc(NC(=O)Nc3ccc4c(c3)OCO4)ccc2O[C@H]1CN(C)Cc1ccc2c(c1)OCO2 | -87* | 6
O=C(C[C@@H]1C=C[C@@H](NC(=O)c2ccncc2)[C@@H](CO)O1)Nc1ccc(-c2ccccc2)cc1 | -32 | 1
O=C(C[C@@H]1CC[C@H]2[C@@H](COC[C@@H](O)CN2C(=O)Nc2ccc(C(F)(F)F)cc2)O1)NCC1CCCCC1 | 7 | -100*!
COc1ccc(NC(=O)Nc2ccc3c(c2)C(=O)N([C@@H](C)CO)C[C@@H](C)[C@H](CN(C)C(=O)Nc2ccc4c(c2)OCO4)OCCCC[C@@H](C)O3)cc1 | 0 | 7
O=C(N[C@@H]1CC[C@@H](CCNS(=O)(=O)c2ccccc2)O[C@@H]1CO)c1cccc(F)c1 | 2 | -2
Fc1cccc(CN2C[C@@H]3N[C@H](C2)C3c2ccc(-c3cncnc3)cc2)c1 (some centres not stated) | -52 | -1
COc1ccc2c3c([nH]c2c1)[C@@H](CO)NCC31CCN(C(=O)Nc2ccc(F)cc2)CC1 | -17 | 29
N[C@H]1CC[C@H](CCn2cc(-c3ccccn3)nn2)O[C@@H]1CO | -15 | ·
COc1ccc2c3c([nH]c2c1)[C@H](CO)NCC31CCN(C(=O)Nc2ccc3c(c2)OCO3)CC1 | -94* | 2
C[C@H]1CCCCO[C@@H](CN(C)C(=O)Nc2ccc(C(F)(F)F)cc2)[C@@H](C)CN([C@@H](C)CO)C(=O)c2cc(NC(=O)c3ccccc3)ccc2O1 | -84* | 11
C[C@@H]1CCCCO[C@@H](CN(C)Cc2ccc(C(=O)O)cc2)[C@H](C)CN([C@H](C)CO)C(=O)c2cc(NS(=O)(=O)c3cn(C)cn3)ccc2O1 | 43 | 1
C/C=C/c1ccc([C@H]2[C@@H](CNC(C)=O)N(C(=O)Cc3ccncc3)[C@H]2CO)cc1 | -32 | 0
C[C@@H]1CCCCO[C@@H](CN(C)CC2CCCCC2)[C@@H](C)CN([C@@H](C)CO)C(=O)c2cc(NS(=O)(=O)c3ccccc3)ccc2O1 | -52 | 11
Cc1noc(C)c1NC(=O)Nc1ccc2c(c1)C(=O)N([C@@H](C)CO)C[C@H](C)[C@@H](CN(C)C(=O)NC(C)C)O2 | 27 | ·
COc1ccc2c3c([nH]c2c1)[C@H](CO)N(C(=O)Nc1ccccc1F)CC31CCN(C(C)=O)CC1 | -55 | -8
SMILES | Pf Dd2 growth | C diff HTS
CCCC#Cc1ccc2c(c1)O[C@H](CN(C)C(=O)c1ccccc1F)[C@@H](C)CN([C@@H](C)CO)S2(=O)=O | -79 | 13
COc1ccc2c3c(n(C)c2c1)[C@@H](CO)N(C(=O)Nc1ccc(F)cc1)CC31CN(Cc2ccccc2F)C1 | -88* | -21
COc1ccccc1C#Cc1ccc([C@H]2[C@@H](CO)N3CCCCN(C(=O)C4CC4)C[C@H]23)cc1 | -25 | -12
CN(C)c1ccc2c(c1)[C@H]1C[C@@H](CC(=O)N3CCc4ccccc4C3)O[C@@H](CO)[C@H]1O2 | -47 | -1
CCCC#Cc1ccc2c(c1)[C@@H]1[C@@H](CCN1S(=O)(=O)c1ccccc1C)[C@@H](CO)N2 | -84* | 37
CO[C@@H]1CN(C)C(=O)c2cc(NC(=O)Nc3ccc(Cl)c(Cl)c3)ccc2OC[C@@H](C)NC[C@@H]1C | -86* | -97*
Cc1ccc(S(=O)(=O)N(C)C[C@@H]2OCCCC[C@H](C)Oc3ccc(NC(=O)Cc4ccccc4)cc3C(=O)N([C@H](C)CO)C[C@@H]2C)cc1 | -76 | ·
O=C(C1CCCCC1)N1CC2(C1)[C@H](c1ccccc1)[C@H](CO)N2CCC(F)(F)F | -12 | -3
Cc1noc(C)c1S(=O)(=O)N(C)C[C@H]1OCc2ccccc2-c2c(n(C)c3ccccc23)C(=O)N([C@@H](C)CO)C[C@H]1C | -89* | 2
Cc1ccc(S(=O)(=O)N[C@@H]2CC[C@@H](CC(=O)N3CCC(Cc4ccccc4)CC3)O[C@@H]2CO)cc1 | -15 | 1
C[C@H]1CN([C@@H](C)CO)S(=O)(=O)c2ccc(C#CC3CC3)cc2O[C@H]1CN(C)C(=O)c1ccncc1 | -49 | -10
C[C@@H]1CCCCO[C@@H](CN(C)Cc2ccc(Cl)c(Cl)c2)[C@@H](C)CN([C@H](C)CO)C(=O)c2cc(NC(=O)Nc3ccccc3)ccc2O1 | -8 | 2
CC(C)NC(=O)N(C)C[C@H]1Oc2c(NC(=O)c3nc4ccccc4s3)cccc2C(=O)N([C@H](C)CO)C[C@H]1C | -83* | 0
C[C@@H]1CN([C@H](C)CO)C(=O)c2cccc(NC(=O)c3nc4ccccc4s3)c2O[C@H]1CN(C)C(=O)Nc1ccc(C(F)(F)F)cc1 | -86* | -5
COc1ccc(CN2C[C@H](C)[C@@H](OC)CN(C)C(=O)c3ccc(NC(=O)c4nc5ccccc5s4)cc3OC[C@H]2C)cc1 | -52 | 5
O=C(Nc1cccc(F)c1)N1CCCCN2[C@H](C1)[C@@H](c1ccc(-c3ccncc3)cc1)[C@@H]2CO | -37 | -7
COc1ccc2c3c([nH]c2c1)[C@H](CO)N(C(=O)Nc1ccc(F)cc1)CC31CCN(C(=O)Cc2ccncc2)CC1 | -84* | -1
COc1ccc(NC(=O)Nc2ccc3c(c2)C(=O)N([C@@H](C)CO)C[C@H](C)[C@@H](CN(C)S(=O)(=O)c2ccccc2)OCCCC[C@H](C)O3)cc1 | -55 | -5
Cc1ccccc1-c1ccc([C@@H]2[C@H](CO)N3CCCCN(C(=O)Nc4ccc(F)cc4)C[C@@H]23)cc1 | -25 | -99*
C[C@H]1CN([C@@H](C)CO)C(=O)c2cc(-c3cccc(C#N)c3)cnc2O[C@@H]1CN(C)C(=O)C1CCC1 | 8 | -1
COCc1cn([C@@H]2C[C@@H]3O[C@H](CO)CC[C@@H]3O[C@@H]2CCc2ccc(-c3ccc(OC)cc3)cc2)nn1 | -94* | -29
